In the library only some 12% were active in any assay of this set; here they are far more common.
Pf growth 96h = inhibits malaria parasite growth, 96 h. P. falciparum luciferase reporter growth, 96 h. Potency, µM (highest dose often 28.7 µM), for inactives: at the highest dose activity change, negative = inhibition, usual class: inhibitors. 320,000 compounds, 6.9% hits. AID 504834; note: % is set by controls: 0 for no effect and ±100 for the full control effect
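Plates of compound plus infected erythrocytes (2% hematocrit, 0.05% parasitemia final) incubate 96 hours, 37 C, 5% CO2. Detection reagent added; reduced luminescence from the parasites' luciferase reporter flags inhibition.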
Pf growth 48h = inhibits P. falciparum growth in the first generation, 48 h; 310,000 compounds, 5.9% hits; P. falciparum luciferase growth in erythrocytes, 48 h; Potency, µM (top dose mostly 28.7 µM), for inactives: at the top dose activity change, negative = inhibition, usual class: inhibitors; note: % is set by controls: 0 for no effect and ±100 for the full control effect
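A one-generation exposure of luciferase-tagged malaria parasites in RPMI 1640/Albumax erythrocyte culture, 37 C and 5% CO2. Inhibition is inferred from decreased luminescence after adding detection reagent.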
Sm TGR block = S. mansoni TGR enzyme inhibition; Q962Y6; purified TGR, DTNB reduction, TNB absorbance 405 nm; 360,000 compounds, 3% hits; Potency, µM (series often up to 114 µM), inactives show top-dose activity change, negative = inhibition, hits mostly inhibitors; AID 485364; note: % is set by controls: 0 for no effect and ±100 for the full control effect; nearly all actives have a fitted effect of over 60% in size
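TGR 20 nM + NADPH 100 uM (dispensed conc.), cpd preinc 15 min RT; start with NADPH (500 uM addition) then DTNB (15 mM addition). Kinetic TNB absorbance, 405 nm filter. Four-parameter Hill fit across titration.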
SARS PLpro yeast = blocks SARS-CoV papain-like protease in a yeast assay; 330,000 compounds, 0.19% hits; Potency, µM (titrated, usually from 32.9 µM), for inactives: top-dose activity, positive = growth rescue, actives largely listed as activators; AID 485353; S. cerevisiae expressing SARS-CoV PLpro, growth rescue; calls by dose curve; note: 0% is about no effect; nearly all actives have a fitted effect of over 55% in size
* hit, by the source's call; ? = inconclusive; nt = not tested or not shown. Unless noted, calls come from the whole dose curve; as a rule, active = well fitted curve in the direction sought with a large enough effect; inconclusive = small, poorly fitted or top-dose-only effect, or another doubt; inactive = no such curve, though single readings can be large; an effect the other way counts as inactive or inconclusive. Potency is the fitted concentration of half-maximal effect.

SMILES | Pf growth 96h | Pf growth 48h | Sm TGR block | SARS PLpro yeast
CCN(Cc1ccccc1)C(c1ccc(C)cc1)c1nnnn1C(C)(C)CC (stereo not drawn) | 137% | 13µM* | 14% | -30%
COC(=O)C1=C(c2ccc(OCc3ccccc3)cc2)C[C@@H]2CC[C@H]1N2C(=O)NCc1ccc(N(C)C)cc1 | 9.3µM* | ? | -2% | -7%
O=C(NCCC1=CCCCC1)c1ccc2c(c1)N(Cc1ccc(F)cc1)C(=O)c1ccccc1S2(=O)=O | nt | nt | -2% | nt
COc1ccc(/C=N/Nc2nc(Nc3ccccc3)nc(N3CCCC3)n2)cc1 | 0% | ? | 7% | 2%
CC1(C)C2CC=C(/C=N/NC(=S)NCCc3ccccc3)C1C2 (stereo not drawn) | 1.5µM* | ? | -8% | -1%
O=C(Nc1ccc2c(c1)OCO2)O[C@@H]1C[C@H]2CCC(=O)N3CC[C@@H](C1)[C@@H]23 | ? | ? | 8% | -4%
COc1ccc(-c2cnnc(N/N=C/c3ccc(O)c(O)c3)n2)cc1 | 63% | 1.7µM* | -7% | 28%
Cc1ccc(C2(C)CC(C)(C)N(C(=O)CSc3nnc(C)s3)c3ccccc32)cc1 (stereo not drawn) | ? | 13µM* | 0% | -47%
CCOC(=O)C1=C(C)NC2=C(C(=O)c3ccccc32)C1c1ccc([N+](=O)[O-])o1 (stereo not drawn) | ? | 13µM* | 0% | 0%
COC(=O)c1c(Cl)c2n3ccccc3c(C)c(-c3ccccc3)c-2c1C(=O)OC | 10µM* | ? | -26% | 11%
COc1ccc(CCNC(=O)c2cnc3sc(N4CCCC4)nn3c2=O)cc1OC | nt | nt | -1% | nt
Cc1cc([N+](=O)[O-])c2c(c1C)C1C=CCC1C(c1ccccn1)N2 (stereo not drawn) | ? | ? | 22µM* | -2%
CCOCCn1c(=NC(=O)CSCC(=O)N2CCOCC2)sc2cc(OC)ccc21 | ? | -29% | 2% | 0%
Cc1ccc(C(=O)CN2C(=O)c3ccccc3S2(=O)=O)cc1 | 76% | 3.7µM* | 5% | 1%
COc1ccc(/C=N/Nc2nc3ccccc3[nH]2)c(OC)c1OC | 4.1µM* | ? | 19% | -2%
O=C(CSc1ccc(-c2ccncc2)nn1)c1ccccc1 | 33% | 9% | -2% | -4%
CC(=O)Nc1ccc(C2=CC(=O)C[C@H](c3ccc4c(c3)OCO4)C2)cc1 | -15% | ? | -9% | -5%
CCN(CC)S(=O)(=O)c1ccc2c(c1)N(CC(=O)Nc1ccccc1F)C(=O)C1CCCN21 (stereo not drawn) | nt | nt | -20% | nt
COc1cccc(C2=NN(C(=O)c3ccco3)C(O)(C(F)(F)F)C2)c1 (stereo not drawn) | -22% | 4.1µM* | 0% | -2%
Cc1ccc(-c2cc(-c3ccc(C)cc3)[n+](C)o2)cc1 | 0.37µM* | 1.2µM* | -1% | -6%
COc1ccc(NC(=O)Nc2cc(C)cc(C)c2)cn1 | 23% | -3% | 4% | 0%
COc1ccccc1NC(=O)N1CCCC1C(=O)Nc1ccc(NC(C)=O)cc1 (stereo not drawn) | ? | ? | 3% | 0%
CNC(=O)N(C1=NCC(C)(C)S1)c1ccc(F)c(Cl)c1 | 7.4µM* | nt | 1% | 8%
CC1(C)C(=O)Nc2ccccc2N1C(=O)COC(=O)c1cc(Cl)cc(Cl)c1 | nt | nt | nt | 1%
CCOC(=O)COc1ccc2c(C#N)c3ccccn3c2c1 | 15% | -10% | nt | -2%
SMILES | Pf growth 96h | Pf growth 48h | Sm TGR block | SARS PLpro yeast
COc1cc(NS(=O)(=O)c2ccc3c(c2)C(C)(C)C(=O)N3C)cc(OC)c1 | -2% | -5% | 0% | -2%
CC1(C)N=C(N)NC(Nc2ccc(Br)cc2)=N1 | nt | 5.2µM* | -1% | -5%
CCOc1ccccc1NC(=O)C1Cc2ccccc2CN1S(C)(=O)=O (stereo not drawn) | 12µM* | ? | 3% | 1%
CC(C)NC(=O)NC(=O)CSc1ccc(S(=O)(=O)N2CCCC2)cn1 | 4% | 21% | -3% | -2%
O=C(CN1CCCC1c1ccc2c(c1)OCCO2)NC(=O)Nc1ccccc1 (stereo not drawn) | ? | ? | 1% | ?
CCCC(c1nnnn1CCC(C)C)N1CCC(C(N)=O)CC1 (stereo not drawn) | 9.3µM* | 12µM* | 1% | 2%

Compound activity deposited in PubChem BioAssay by National Center for Advancing Translational Sciences (NCATS).
